# G9a block – inhibitors of human histone lysine methyltransferase G9a | Q96KQ7 | 350,000 compounds, 8.8% hits | AID 504332 | Potency, µM (doses to about 102 µM), for the others: top-dose activity, negative = inhibition, hits mostly inhibitors | G9a H3K9 monomethylation, AlphaScreen, 2 h; also: % is scaled to controls: 0 for no effect and ±100 for the full control effect; nearly all actives have a fitted effect of over 75% in size
#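 G9a (20 nM) preincubated 15 min RT with compounds, then 500 nM biotinylated H3K9 peptide and 20 uM SAM added; 2 h RT reaction. Monomethyl-H3K9 product detected by AlphaScreen with anti-H3K9me1 antibody, streptavidin donor and anti-rabbit IgG acceptor beads.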
# JMJD2A Tudor – inhibitors of human JMJD2A Tudor domain | AlphaScreen JMJD2A-Tudor / H3K4me3 peptide binding | 390,000 compounds, 4.4% hits | O75164 | Potency, µM (doses to about 114 µM), without a hit: at the top dose activity change, negative = inhibition, hits mostly inhibitors | AID 504339; also: % is scaled to controls: 0 for no effect and ±100 for the full control effect; nearly all actives have a fitted effect of over 50% in size
# Target sequence (O75164 whole entry, looked up, the tested form may be a part): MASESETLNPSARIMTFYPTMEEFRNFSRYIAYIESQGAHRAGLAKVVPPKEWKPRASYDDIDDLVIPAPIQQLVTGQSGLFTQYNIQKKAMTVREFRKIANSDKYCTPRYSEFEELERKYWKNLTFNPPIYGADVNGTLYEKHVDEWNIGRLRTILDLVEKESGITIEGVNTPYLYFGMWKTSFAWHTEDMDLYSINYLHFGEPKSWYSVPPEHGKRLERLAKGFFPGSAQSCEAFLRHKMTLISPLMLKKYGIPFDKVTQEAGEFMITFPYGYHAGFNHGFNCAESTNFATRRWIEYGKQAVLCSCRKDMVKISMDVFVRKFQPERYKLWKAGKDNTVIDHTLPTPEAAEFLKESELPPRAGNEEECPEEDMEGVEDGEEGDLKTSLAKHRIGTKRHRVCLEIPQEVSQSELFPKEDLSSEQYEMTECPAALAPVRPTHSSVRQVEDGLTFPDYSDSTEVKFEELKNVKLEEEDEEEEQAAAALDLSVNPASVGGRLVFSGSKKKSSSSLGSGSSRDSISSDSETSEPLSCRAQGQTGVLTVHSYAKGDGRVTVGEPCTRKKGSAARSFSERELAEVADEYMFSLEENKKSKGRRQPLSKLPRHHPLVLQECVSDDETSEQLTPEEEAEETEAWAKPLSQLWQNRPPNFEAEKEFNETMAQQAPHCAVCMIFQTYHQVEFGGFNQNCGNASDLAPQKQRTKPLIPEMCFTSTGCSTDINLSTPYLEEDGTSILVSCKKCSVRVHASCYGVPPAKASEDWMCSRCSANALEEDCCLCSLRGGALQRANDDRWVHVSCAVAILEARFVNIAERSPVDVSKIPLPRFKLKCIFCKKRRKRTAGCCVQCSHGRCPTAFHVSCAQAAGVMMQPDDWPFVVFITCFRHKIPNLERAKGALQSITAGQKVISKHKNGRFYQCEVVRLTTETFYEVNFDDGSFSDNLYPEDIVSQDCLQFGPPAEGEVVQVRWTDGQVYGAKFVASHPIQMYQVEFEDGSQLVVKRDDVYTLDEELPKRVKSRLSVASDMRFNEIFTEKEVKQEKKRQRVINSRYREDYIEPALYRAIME
# GLS inh – blocks human kidney-isoform glutaminase activity | O94925 | GLS enzymatic activity, qHTS titration | Potency, µM (doses to about 45.5 µM), without a hit: top-dose activity change, negative = inhibition, hits mostly inhibitors | 410,000 compounds, 0.21% hits | AID 624170; also: % is scaled to controls: 0 for no effect and ±100 for the full control effect
#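 Read-out is an Amplex red fluorescence increase coupled through glutamate oxidase and HRP, measured before and after 30 min room-temperature incubation. hKGA is in 45 mM KH2PO4 (pH 8.2) with 0.02% Tween-20; glutamine added as 1mM solution.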
# HP1b binding inh – inhibitors of HP1-beta chromodomain binding to methylated histone tails; P83916; AlphaScreen HP1-beta / biotin-H3K9me3 peptide binding; Potency, µM (doses to about 114 µM), for the others: top-dose activity change, negative = inhibition, most hits filed as inhibitors; 390,000 compounds, 0.56% hits; also: nearly all actives have a fitted effect of over 70% in size
#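 HP1-beta protein (50 nM final) preincubated 30 min at room temperature with biotinylated H3(1-18)K9me3 peptide (50 nM) in PBS pH 7.4, 0.01% Tween-20, then compound added for 30 min. AlphaScreen streptavidin donor/nickel chelate acceptor beads (10 ug/mL final), 30 min dark, luminescence read.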
# BAZ2B inh – blocks human BAZ2B; AlphaScreen BAZ2B-H3K14Ac peptide displacement; Q9UIF8; Potency, µM (doses to about 114 µM), without a hit: top-dose activity change, negative = inhibition, hits mostly inhibitors; 360,000 compounds, 4.4% hits; also: % is scaled to controls: 0 for no effect and ±100 for the full control effect; nearly all actives have a fitted effect of over 60% in size
#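 AlphaScreen displacement of biotin-H3(5-23)K14Ac peptide (50 nM final) from BAZ2B (50 nM final) in PBS pH 7.4, 0.01% Tween-20; complex preformed 30 min RT, then compounds (top 110 uM) 30 min RT, beads 20 min dark.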
# The depositor's hits bear a star; u = inconclusive; x = no result given; [ ] = remark or other dose. Hits are enriched below; roughly 10% of the tested compounds scored in any of these assays. Calls follow the shape of the dose curve; as a rule, active = well fitted curve in the direction sought with a large enough effect; inconclusive = small, poorly fitted or top-dose-only effect, or another doubt; inactive = no such curve, though single readings can be large; an effect the other way counts as inactive or inconclusive. Potency is read from the fitted curve at half-maximal effect.
SMILES,G9a block,JMJD2A Tudor,GLS inh,HP1b binding inh,BAZ2B inh
CN(C)c1ccc(CNc2nc(-c3ccco3)nn2C(=O)c2cccc([N+](=O)[O-])c2)cc1,7.9µM*,45µM*,2%,u,35µM*
Cc1cccc(N2CCN(C(=O)COc3cccc4c3OC(C)(C)C4)CC2)c1C,45µM*,-13%,-5%,54%,13%
C=CCC(O)[C@H](Cc1cnc2ccccc2c1)[C@H](/C=C/CCCC)c1ccccc1 (some centres undefined),x,2%,x,60%,x
Cc1ccc(S(=O)(=O)N=Nc2c(O)[nH]c3ccccc23)cc1,1.6µM*,-20%,-7%,36%,u
CC1=NN(c2ccccc2)C(=O)C1C(=O)C(=O)Nc1ccc(F)cc1 (centres undefined),35µM*,-22%,12%,27%,u
CC(=O)Nc1ccc(S(=O)(=O)N2CCN(Cc3ccccc3[N+](=O)[O-])CC2)cc1,u,-29%,-1%,11%,-32%
O=C(C[n+]1ccc(C(=O)NCc2ccccc2)cc1)c1ccc(Cl)cc1,24%[12.7 µM],-14%,14%,18%,-1%
CCC(=O)N1CCc2cc(S(=O)(=O)CCC(=O)Nc3cc(Cl)ccc3OC)ccc21,13µM*,14µM*,10%,8%,x
Cc1cccc(C(=O)NC(=S)NNC(=O)COc2c(C)cccc2C)c1,7.9µM*,u,18%,-20%,-12%
Cc1ccc(-n2ncc3c2CC(C)(C)CC3NC(=O)c2c(C)noc2C)cc1 (centres undefined),18%[0.501 µM],-11%,8%,5%,-12%
COc1ccc(OC)c(CCNC(=O)Cn2sc3nc(C)cc(C)c3c2=O)c1,1µM*,x,x,x,50µM*
Cc1ccccc1OCc1nnc(SCC(=O)NC2CCCCC2)o1,50µM*,-11%,5%,u,9%
C=CCc1cc(C)ccc1OCC(O)CN1CCN(c2ccccc2)CC1 (centres undefined),u,2.8µM*,23%,40µM*,50µM*
CN(C)CCNC(=O)C(=O)C1C(=O)Nc2ccccc21 (centres undefined),32µM*,x,x,x,-10%
CCN(CC)S(=O)(=O)c1ccc(C(=O)NCc2n[nH]c(=S)n2-c2ccccc2OC)cc1,3.5µM*,22µM*,2%,17%,-6%
CCn1c(CN2CCN(c3ccc(OC)cc3)CC2)nc2cc(S(=O)(=O)N(C)C)ccc21,u,u,10%,1%,-33%
COC(=O)Cn1c(CN2CCc3ccccc3C2)nc2c1c(=O)n(C)c(=O)n2C,50µM*,-15%,-17%,55%,12%
CCCCOc1ccc(/C(O)=C2/C(=O)C(=O)N(CCN(C)C)C2c2ccc(O)c(OC)c2)cc1 (centres undefined),u,-28%,4%,27%,4%
COc1cc(/C=N/NC(=O)C(N)=O)ccc1OC(=O)c1cccs1,29%,-12%,-1%,48%,-7%
Cc1c(C(=O)NN2CCCCC2)nn(-c2ccc(Cl)cc2Cl)c1-c1ccc(Cl)cc1,u,x,18%,x,x
CCN(CC)c1ccc(/C=C/c2nc3ccccc3s2)cc1,5%,x,x,x,-27%
CCCCc1nn2c(=O)cc(COC(=O)c3cccs3)nc2s1,6%[59 µM],-17%,-11%,-24%,-3%
O=C(NCc1ccccn1)C1(C(F)(F)F)CC(CCCO)CCCO1 (centres undefined),x,-6%,x,24%,x
CC(=O)N1CCN(C(=O)CNC(=O)c2cccs2)CC1,-3%[2.33 µM],-11%,-4%,40%,-11%
CC1CCc2[nH]c3ccc(C(=O)N(C)CC(=O)Nc4ccccc4Br)cc3c2C1 (centres undefined),45µM*,u,-3%,-38%,u
SMILES,G9a block,JMJD2A Tudor,GLS inh,HP1b binding inh,BAZ2B inh
NC(=O)CSc1nc2ccc([N+](=O)[O-])cc2[nH]1,25%[59 µM],-17%,9%,20%,-10%
CCCc1nc(NCc2ccccc2)c(C#N)c2c1CCCC2,97%,22%,-6%,117%,41%
CC1(C(=O)O)CCCN1C(=O)c1cccc(OC(F)(F)F)c1 (centres undefined),x,x,2%,x,x
O=C(NCCCN1CCOCC1)c1cc2c(=O)[nH]c3ccccc3c2s1,26%[59 µM],-16%,-13%,9%,4%
CCOc1ccc(C(=O)Nc2ccc(N3CCCC3)cc2)cc1,u,u,22%,-28%,u
c1ccc(OCCOCCN2CCOCC2)cc1,25%,-4%,-4%,24%,11%
O=C(NCc1ccco1)C1CCN(C(=O)Cc2ccccc2)CC1,4%[12.7 µM],2%,12%,29%,-4%
COc1ccc(OC)c(NC(=O)Cc2csc(NC(=O)Nc3ccccc3OC)n2)c1,45µM*,u,3%,-21%,0%
OC1CC(c2ccco2)NC2(CCCCC2)C1 (centres undefined),8.9µM*,7.9µM*,-1%,-55%,u
O=C(CC1C(=O)OCCN1Cc1ccccc1)Nc1cccc(C(F)(F)F)c1 (centres undefined),-60%[59 µM],-10%,1%,47%,-13%
COc1ccc(Br)c(Cn2c(C)c(C(=O)NCCC#N)sc2=O)c1,x,x,8%,x,x
NC1=NN=C(N2N=C(c3ccco3)CC2(O)C(F)(F)F)n2ncnc2C1 (centres undefined),-40%,-30%,5%,17%,79µM*
c1ccc(CCCCNCC2COc3ccccc3O2)cc1 (centres undefined),-1%,31%,0%,74%,3%
Cc1ccc(NC(=O)[C@H](Cc2ccccc2)NC(=O)[C@@H]2Cc3ccccc3CN2)c(C)c1,35µM*,-12%,12%,34%,-20%[57.1 µM]
O=C(Cc1csc(N2CCOCC2)n1)N/N=C/c1ccc(O)c(O)c1O,3.5µM*,10µM*,u,16µM*,x
O=[N+]([O-])c1ccccc1/C=C/C=N/n1c(-c2cc(-c3ccccc3)n[nH]2)n[nH]c1=S,x,50µM*,0%,1%,-32%
Cc1ccc(CNCCNCCO)s1,40µM*,-6%,-11%,46%,-36%
Cc1ccccc1-n1c(SCC(=O)c2cc(C)n(C)c2C)nnc1-c1ccncc1,71µM*,-27%[57.1 µM],-11%,1%,u
COc1ccc(S(=O)(=O)N2CCN(S(=O)(=O)c3c(F)cccc3F)CC2)cc1,5%[12.7 µM],-18%,x,x,-12%
Cn1c(SCC(=O)NC(c2ccccc2)c2ccccc2)nnc1-c1cccs1,-35%[12.7 µM],50µM*,-8%,-11%,-5%
CCc1cccc(NC(=O)CCCN2C(=O)NC(C)(C)C2=O)c1,-5%[12.7 µM],-9%,-3%,26%,-2%
